Drawing on PubChem BioAssay (EPA / NIEHS), this text covers AC50 and outcome for 3 compounds.

Activity calls are given as the source filed them. The calls were made as follows: active = hit-call score of the fitted dose curve at least 0.9, where 1 is the maximum; inactive = score below 0.9.

Read-out in assay [1]: Interleukin-1 alpha (IL1a), IL1A (gene 3552)
The assay can be described thus: BSK_LPS_IL1a: BioMAP Diversity Plus: LPS Assay for Interleukin-1 alpha (IL1a) Biomarker Activity (AID 2283080). The following applies: primary human HUVEC with PBMC; actives raise or lower the signal. Summed up:
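Measured: IL-1 alpha via ELISA at 24 h in LPS-activated human umbilical vein endothelium–PBMC co-culture. Baseline: DMSO, bidirectional fitting.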

Read-out in assay [2]: Monocyte Chemoattractant Protein-1 (MCP1), CCL2 (gene 6347)
The assay can be described thus: BSK_LPS_MCP1: BioMAP Diversity Plus: LPS Assay for Monocyte Chemoattractant Protein-1 (MCP1) Biomarker Activity (AID 2283081).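 As to AC50: secreted MCP-1 protein quantified by ELISA in culture supernatant.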 To be noted: primary human HUVEC with PBMC; actives raise or lower the signal. Summed up: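 LPS-stimulated HUVEC/PBMC co-culture; chemical, 24 h; MCP-1 by ELISA; bidirectional fit vs DMSO; cytotoxicity via SRB (0.1% stain, 10% TCA fix, 560 nm) in parallel wells.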

A short description of assay [3]: BSK_LPS_PGE2: BioMAP Diversity Plus: LPS Assay for Prostaglandin E2 (PGE2) Biomarker Activity (AID 2283082). The following applies: primary human HUVEC with PBMC; actives raise or lower the signal. Summed up: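 ELISA read-out of PGE2 from human umbilical vein endothelial cells co-cultured with peripheral blood mononuclear cells under LPS, 24 h post-dose. Gain or loss of signal scored relative to DMSO baseline.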

Read-out in assay [4]: Macrophage colony-stimulating factor (MCSF), CSF1 (gene 1435)
The assay can be described thus: BSK_LPS_MCSF: BioMAP Diversity Plus: LPS Assay for Macrophage colony-stimulating factor (MCSF) Biomarker Activity (AID 2283083). To be noted: primary human HUVEC with PBMC; actives raise or lower the signal. Summed up: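 Compound is added to a human vascular primary co-culture of umbilical vein endothelium and blood mononuclear cells. After 24 h, M-CSF is quantified by ELISA. Signal changes are fitted in both directions against DMSO.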

Read-out in assay [5]: Tissue Factor, F3 (gene 2152)
In words: BSK_LPS_TissueFactor: BioMAP Diversity Plus: LPS Assay for Tissue Factor Biomarker Activity (AID 2283084). The following applies: primary human HUVEC with PBMC; actives raise or lower the signal. Summed up:
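In this co-culture system of umbilical vein endothelium with PBMC, stimulated with LPS, cell-surface CD142 is detected by ELISA at 24 h. Endpoint values derive from bidirectional fitting, DMSO serving as baseline.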

Read-out in assay [6]: Tumor necrosis factor (Homo sapiens) (UniProt P01375)
In words: BSK_LPS_TNFa: BioMAP Diversity Plus: LPS Assay for Tumour Necrosis Factor alpha (TNFa) Biomarker Activity (AID 2283085).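 As to AC50: TNFa protein level quantified by ELISA in the co-culture.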 To be noted: primary human HUVEC with PBMC; actives raise or lower the signal. Summed up:
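HUVEC/PBMC co-culture, LPS-stimulated; 24 h post-dose; TNFa by ELISA; gain or loss of signal fitted bidirectionally vs DMSO baseline.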

Read-out in assay [7]: Vascular cell adhesion molecule 1 (VCAM1), VCAM1 (gene 7412)
The assay can be described thus: BSK_LPS_VCAM1: BioMAP Diversity Plus: LPS Assay for Vascular cell adhesion molecule 1 (VCAM1) Biomarker Activity (AID 2283086). To be noted: primary human HUVEC with PBMC; actives raise or lower the signal. Summed up:
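ELISA read-out of VCAM-1 at 24 h post-dosing in an LPS-driven HUVEC/PBMC primary human co-culture; gain or loss of signal fitted bidirectionally against DMSO baseline. Cytotoxicity tracked in parallel cultures by SRB total-protein staining.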

Read-out in another assay: CD38, CD38 (gene 952)
In words: BSK_SAg_CD38: BioMAP Diversity Plus: SAg Assay for CD38 Biomarker Activity (AID 2283087). To be noted: primary human HUVEC with PBMC; actives raise or lower the signal. Summed up:
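Measures CD38 on a human endothelial/PBMC co-culture driven by SEB and TSST-1, 24 h after compound exposure, using ELISA with fluorescence detection; DMSO defines baseline for bidirectional curve fitting.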

Read-out in another assay: CD40, CD40 (gene 958)
In words: BSK_SAg_CD40: BioMAP Diversity Plus: SAg Assay for CD40 Biomarker Activity (AID 2283088). The following applies: primary human HUVEC with PBMC; actives raise or lower the signal. Summed up: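 Fluorescence ELISA read-out of CD40 from umbilical vein endothelium plus peripheral blood mononuclear cells, sampled 24 h after dosing. Values come from bidirectional curve fitting with DMSO as baseline.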

Read-out in another assay: CD69, CD69 (gene 969)
In words: BSK_SAg_CD69: BioMAP Diversity Plus: SAg Assay for CD69 Biomarker Activity (AID 2283089).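 As to AC50: cell surface CD69 protein quantified by ELISA with fluorescence detection.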 To be noted: primary human HUVEC with PBMC; actives raise or lower the signal. Summed up:
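HUVEC co-cultured with PBMC were dosed with chemical, and CD69 was measured by ELISA with fluorescence read-out 24 h later. Bidirectional curve fitting used DMSO as negative control and activity baseline.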

Read-out in assay [8]: Monocyte Chemoattractant Protein-1 (MCP1), CCL2 (gene 6347)
In words: BSK_SAg_MCP1: BioMAP Diversity Plus: SAg Assay for Monocyte Chemoattractant Protein-1 (MCP1) Biomarker Activity (AID 2283090). To be noted: primary human HUVEC with PBMC; actives raise or lower the signal. Summed up: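 Values derive from bidirectional fitting of ELISA-measured MCP1 against DMSO controls. Readings were taken 24 h after dosing human vascular endothelial cells co-cultured with peripheral blood mononuclear cells under superantigen stimulation.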

Read-out in assay [9]: E-selectin (Homo sapiens) (UniProt P16581)
In words: BSK_SAg_Eselectin: BioMAP Diversity Plus: SAg Assay for Eselectin Biomarker Activity (AID 2283091). The following applies: primary human HUVEC with PBMC; actives raise or lower the signal. Summed up: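 Primary human endothelial cells and peripheral blood mononuclear cells were co-cultured and exposed to chemical for 24 hours. E-selectin levels were then quantified by ELISA, with bidirectional curve fitting normalised to DMSO controls.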

Read-out in assay [10]: Monokine induced gamma interferon (MIG), CXCL9 (gene 4283)
The assay can be described thus: BSK_SAg_MIG: BioMAP Diversity Plus: SAg Assay for Monokine induced gamma interferon (MIG) Biomarker Activity (AID 2283092). To be noted: primary human HUVEC with PBMC; actives raise or lower the signal. Summed up:
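HUVEC plus human PBMC co-culture, chemicals dosed and MIG (CXCL9) quantified by ELISA at 24 h. Bidirectional curve fitting against DMSO as negative control and baseline, so both gain and loss of signal count as activity.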

Assay [11] in a line: BSK_SAg_PBMCCytotoxicity: PBMC Cytotoxicity Assessment in the BioMAP Diversity Plus: SAg Assay (AID 2283093).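 Also: fitted both ways against DMSO so a hit may be loss or gain of signal.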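 As to AC50: PBMC superantigen activated with SEB plus TSST-1 one hour after compound addition.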 The following applies: primary human HUVEC with PBMC. Summed up:
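PBMC viability by Alamar Blue reduction, fluorescence read at 546/580 nm after 6 h dye exposure. Cells were dosed 1 h before SEB plus TSST-1 activation (20 ng/mL final each), then held 90 h; endothelial/PBMC human co-culture.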

Read-out in assay [12]: Interleukin-8 (IL8), CXCL8 (gene 3576)
The assay can be described thus: BSK_SAg_IL8: BioMAP Diversity Plus: SAg Assay for Interleukin-8 (IL8) Biomarker Activity (AID 2283094). To be noted: primary human HUVEC with PBMC; actives raise or lower the signal. Summed up:
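HUVEC/PBMC co-culture, 24 h post-dose; IL-8 by ELISA. Gain or loss of signal fitted bidirectionally vs DMSO baseline.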

A short description of assay [13]: BSK_SAg_Proliferation: Cell Proliferation Assessment in the BioMAP Diversity Plus: SAg Assay (AID 2283095).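 Also: relative cell number as total protein by SRB absorbance in sub-confluent culture.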 To be noted: primary human HUVEC with PBMC. Summed up: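 HUVEC/PBMC co-culture, 96-well. TCA-fixed (10%), 0.1% SRB stain, A560 at 96 h. Protein content used as viability readout; bidirectional fitting vs DMSO control.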
Assay [14] is described as follows: BSK_SAg_SRB: Viability Assessment in the BioMAP Diversity Plus: SAg Assay (AID 2283096).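 Also: cells read one day after compound addition; hits may be either gain or loss of signal compared with DMSO.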 The following applies: primary human HUVEC with PBMC. Summed up:
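Compounds were added to a human vascular co-culture of umbilical vein endothelium and PBMC. After 24 h, parallel cultures were fixed with 10% TCA, stained with 0.1% sulforhodamine B and read at 560 nm. Gain or loss of signal was fitted relative to DMSO.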

Sequence of Tumor necrosis factor (Homo sapiens) (P01375 whole entry, looked up): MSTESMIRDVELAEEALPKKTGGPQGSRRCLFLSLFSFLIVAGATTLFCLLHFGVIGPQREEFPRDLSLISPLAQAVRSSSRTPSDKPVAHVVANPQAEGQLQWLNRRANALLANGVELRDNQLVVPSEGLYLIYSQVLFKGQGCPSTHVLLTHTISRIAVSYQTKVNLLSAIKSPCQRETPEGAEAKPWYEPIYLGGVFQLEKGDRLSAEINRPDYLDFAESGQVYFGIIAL
Sequence of E-selectin (Homo sapiens) (P16581 whole entry, looked up): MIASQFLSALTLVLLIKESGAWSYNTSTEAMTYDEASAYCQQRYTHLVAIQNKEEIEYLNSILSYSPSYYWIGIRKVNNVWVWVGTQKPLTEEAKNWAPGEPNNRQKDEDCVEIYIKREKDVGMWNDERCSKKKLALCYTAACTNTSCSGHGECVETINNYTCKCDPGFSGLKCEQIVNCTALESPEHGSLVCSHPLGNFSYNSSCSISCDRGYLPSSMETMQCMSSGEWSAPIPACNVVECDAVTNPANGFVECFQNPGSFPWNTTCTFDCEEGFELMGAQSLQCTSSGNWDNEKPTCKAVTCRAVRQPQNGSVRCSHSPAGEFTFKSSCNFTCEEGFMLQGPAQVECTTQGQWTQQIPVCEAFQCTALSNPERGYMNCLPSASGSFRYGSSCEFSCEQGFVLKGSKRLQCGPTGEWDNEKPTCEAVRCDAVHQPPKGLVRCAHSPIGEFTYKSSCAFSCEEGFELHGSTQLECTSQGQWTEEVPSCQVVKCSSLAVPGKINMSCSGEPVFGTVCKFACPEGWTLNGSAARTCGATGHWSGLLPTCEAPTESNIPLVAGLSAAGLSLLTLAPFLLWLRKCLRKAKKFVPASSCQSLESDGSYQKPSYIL

With `CCC(C)(C)C(=O)OC1=C(c2ccc(Cl)cc2Cl)C(=O)OC12CCCCC2`, the half-maximal activity concentration (AC50) was 36.5 µM (active) in assay [1]; 31.2 µM (active) in assay [2]; 17.5 µM (active) in assay [4]; 14.1 µM (active) in assay [5]; 32.5 µM (active) in assay [6]; 24.4 µM (active) in assay [7]. Further, the AC50 with CD38, CD38 (gene 952) was 10.3 µM (active); in the assay with CD40, CD40 (gene 958), 10.6 µM (active); with CD69, CD69 (gene 969) it was 14.9 µM (active); in [8] it was 16.7 µM (active); in [9] it was 11.5 µM (active); in assay [10] it was 21.3 µM (active). For the same compound, the AC50 was 26.5 µM (active) in assay [11], 4.73 µM (active) in assay [12], 12.3 µM (active) in [13] and 32.8 µM (active) in assay [14]. For the same compound, in assay [3], the result was inactive.

Consider `CNC(=O)/C=C(\C)OP(=O)(OC)OC`, for which the result in [1], in assay [2], in assay [3], in assay [4], in [5] and in [6] was inactive. The outcome in [7] was “inactive”; in the assay with CD38, CD38 (gene 952), “inactive”; in the assay with CD40, CD40 (gene 958) it was “inactive”; in the assay with CD69, CD69 (gene 969), “inactive”; in [8] it was “inactive”; in [9] it was “inactive”. The result in assay [10], in [11], in [12], in assay [13] and in assay [14] was inactive.

With `C#CCN1C(=O)COc2cc(F)c(N3C(=O)C4=C(CCCC4)C3=O)cc21`, the result in [1], in assay [2], in assay [3], in assay [4], in assay [5] and in assay [6] was inactive. The outcome in assay [7] is “inactive”; in the assay with CD40, CD40 (gene 958) it was “inactive”; in the assay with CD69, CD69 (gene 969) it was “inactive”; in assay [8], “inactive”; in assay [10], “inactive”; in assay [11] it was “inactive”. The outcome in assay [12], in [13] and in assay [14] was inactive. Further, the AC50 with CD38, CD38 (gene 952) was 14.2 µM (active); in assay [9], 16.3 µM (active).

Broadly, the AC50 is the midpoint of the concentration-response curve, whichever way the signal moves.
